PubChem BioAssay AID504332 (National Center for Advancing Translational Sciences (NCATS), 2011)
Among all 350,000 compounds or so, about 31,000 (8.9%) were called active. Roughly 15% stayed inconclusive and do not appear here. Many of the other results were omitted from the sample, so actives are more common in it than they were. A number with no mark means an inactive call. Calls come from the whole dose curve; as a rule, active = well fitted inhibition curve with a large enough effect; inconclusive = small, poorly fitted or top-dose-only effect; inactive = no such curve, though single readings can be large or run the other way.

target: Histone-lysine N-methyltransferase EHMT2 (Homo sapiens) (UniProt Q96KQ7); experiment: qHTS Assay for Inhibitors of Histone Lysine Methyltransferase G9a; conditions: G9a H3K9 monomethylation, AlphaScreen, 2 h; series mostly up to 59 µM; activity, negative = inhibition: at the top concentration; note: nearly all actives have a fitted effect of over 75% in size
Sequence (Q96KQ7 913-1193 limits assumed): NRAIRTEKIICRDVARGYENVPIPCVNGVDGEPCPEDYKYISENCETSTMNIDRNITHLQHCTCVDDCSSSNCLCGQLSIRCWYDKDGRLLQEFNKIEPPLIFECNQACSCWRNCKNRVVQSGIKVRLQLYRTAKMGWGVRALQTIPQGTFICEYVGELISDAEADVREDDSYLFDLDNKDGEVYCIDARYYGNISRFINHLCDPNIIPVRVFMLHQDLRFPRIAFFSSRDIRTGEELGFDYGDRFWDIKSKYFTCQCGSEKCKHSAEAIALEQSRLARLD
Method in brief: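 AlphaScreen read-out: biotin-H3K9 peptide (500 nM) methylation by 20 nM enzyme with 20 uM SAM, 2 h at room temperature after 15 min compound preincubation; anti-monomethyl H3K9 antibody plus donor/acceptor beads, 10 min dark.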
% is set by controls: 0 for no effect and ±100 for the full control effect; potency is the fitted concentration of half-maximal effect.

SMILES	Potency	activity, negative = inhibition
O=C(COc1ccc(Cl)cc1)NCCS(=O)(=O)N1CCN(c2ccc(F)cc2)CC1	–	-10.7% [at 102 µM]
CCN(CC)S(=O)(=O)c1ccc(N2CCOCC2)c(NC(=O)C2COc3ccccc3O2)c1 (configuration not stated)	–	-11.4%
CCOC(=O)c1ccc(NC(=O)c2csc3c2CCCCC3)cc1	–	-24.4%
CN(C)CCn1c2c(c(SCC(=O)Nc3ccccc3C(F)(F)F)nc1=O)CCCC2	–	7.38% [at 0.501 µM]
Cc1ccc(S(=O)(=O)N2CCCCC2)cc1NC(=O)[C@@H]1CCCN1C(=O)c1cccs1	–	-7.65% [at 12.7 µM]
Cc1c(NC(=S)Nc2ccccc2)c(=O)n(-c2ccccc2)n1C	–	0.236%
O=C1COc2ccc(S(=O)(=O)NCCc3ccc(Cl)cc3)cc2N1	–	-10.7% [at 102 µM]
O=C(CSc1cccc[n+]1[O-])c1ccc(Cl)cc1	4.47 µM (active)	–
O=C(N/N=C/c1ccc2c(c1)OCO2)c1ccc(Cn2cc([N+](=O)[O-])cn2)o1	–	-8.92%
COc1ccc(CCNS(=O)(=O)c2cc(-c3cc(C)no3)ccc2C)cc1OC	–	4.88%
COc1ccccc1NS(=O)(=O)c1ccc(C(=O)N2CCN(c3ccccc3O)CC2)cc1	44.7 µM (active)	–
Cn1c(=O)c(=O)n(C)c2cc(S(=O)(=O)NCCc3ccccc3)ccc21	–	29.1% [at 0.501 µM]
CCC(=O)N1CCc2cc(S(=O)(=O)NCCC(=O)Nc3cccc(C)c3C)ccc21	–	-36.9%
COc1cc(/C=N/NC(=O)CNC(=O)c2ccncc2)ccc1OC(C)=O	–	15.1% [at 102 µM]
COc1ccc(OC)c(-n2nnc3c(sc4nc(C)c(Br)c(C)c43)c2=O)c1	–	-25.7%
O=C(OCc1cc(=O)n2ccsc2n1)C1(c2ccc(Cl)cc2)CC1	–	2.61% [at 12.7 µM]
CCC(=O)N1CCc2cc(Br)cc(S(=O)(=O)NCc3ccc(Cl)cc3)c21	–	-4.97%
COc1ccc(-c2csc(-c3c(N)c(C(=O)c4ccc(OC)c(OC)c4)n4ccccc34)n2)cc1	–	1.87%
COc1ccc(OCC(=O)NCCc2ccc(S(N)(=O)=O)cc2)cc1	–	-7.3%
O=C1CC(c2ccccc2)C(=O)N1c1cccc(O)c1 (configuration not stated)	–	-7.63%
CCN(CC)S(=O)(=O)c1cc(C(=O)Nc2ccccn2)ccc1C	–	-27.2% [at 12.7 µM]

SMILES	Potency	activity, negative = inhibition
CC(=O)N1CCN(C(=O)c2cc(-c3ccc(Cl)s3)nc3ccccc23)CC1	–	1.51% [at 102 µM]
O=C(O)CSC(NC(=O)c1cccnc1)(C(F)(F)F)C(F)(F)F	14.1 µM (active)	–
CC1=C(C(=O)N2CCN(c3cccc(C(F)(F)F)c3)CC2)C2(CCCCC2)OC1=O	–	-38.2%
O=C(O)c1ccccc1-c1ccccc1C(=O)Nc1cccc2ccccc12	–	8.04%
COc1ccc(Cn2c(=O)c3oc4ccccc4c3n(CC(=O)Nc3ccc(F)cc3F)c2=O)cc1	–	2.4%
COc1ccc(C(=O)N(CCN2CCOCC2)CC(=O)NC2CCCC2)cc1OC	50.1 µM (active)	–
CCOC(=O)c1cnc2c(C)cc(C)cc2c1Nc1ccc(N2CCOCC2)cc1	10 µM (active)	–
O=C(CCS(=O)(=O)c1ccc2c(c1)NC(=O)CS2)NCc1ccccc1Cl	–	11.3% [at 102 µM]
Cc1cccc(OCC(O)Cn2c(N3CCCCC3)nc3c2c(=O)[nH]c(=O)n3C)c1 (configuration not stated)	–	14.4% [at 102 µM]
Cc1ccc(-n2nc3cc(Cl)c(NC(=O)c4ccco4)cc3n2)cc1	–	-40.1%
COc1cc(C(=O)Nc2cc(C(F)(F)F)ccc2-n2cncn2)cc(OC)c1OC	–	1.32% [at 102 µM]
C/C(=N/Nc1ccc(Cl)cc1)c1cnnc(-c2ccccc2)n1	39.8 µM (active)	–
Cc1cc(C(=O)NNC(=O)c2cccc(S(=O)(=O)N3CCOCC3)c2)c2ccccc2n1	–	8.08% [at 102 µM]
CC1CC(C)(C)CC2(C1)NC(=O)N(CC(=O)Nc1nccs1)C2=O (configuration not stated)	–	13.6% [at 0.501 µM]
CCN(CC)C(=O)c1sc(NC(=O)c2ccco2)c(C#N)c1C	–	-19.4%
CCCCN=C1C([N+](=O)[O-])=CC=C2C1=NC1(CCCCC1)N2O	11.2 µM (active)	–
CCN1C(=O)[C@H]2[C@@H](c3ccc(-c4ccc(OC)cc4)cc3)N[C@@](Cc3ccccc3)(C(=O)OC)[C@H]2C1=O	–	-6.39% [at 2.33 µM]
CCc1ccc(C2CC(=O)c3c([nH]c(C(=O)OCc4ccc(C)cc4)c3C)C2)cc1 (configuration not stated)	–	-1.01%
O=C1NC(c2ccncc2)Nc2sc3c(c21)CCCC3 (configuration not stated)	28.2 µM (active)	–
Cc1ccc(S(=O)(=O)N/N=C\c2cc3c(cc2[N+](=O)[O-])OCO3)cc1	5.62 µM (active)	–
O=C(Cc1ccc(-n2c(=O)[nH]c3ccccc3c2=O)cc1)N1CCN(c2cccc(Cl)c2)CC1	–	-10.6% [at 12.7 µM]

SMILES	Potency	activity, negative = inhibition
Cc1cc(NC(=O)CSc2nc(C(C)C)nc3sc4c(c23)CCC(C)C4)no1 (configuration not stated)	1 µM (active)	–
COc1ccc(OCC(=O)N2CCN(C(=O)c3cccs3)CC2)cc1	–	11.1%
Cc1cnc(CN(C)C(=O)CC2C(=O)NCCN2Cc2cccc(F)c2F)[nH]1 (configuration not stated)	–	-5.82% [at 102 µM]
CSC(=S)N/N=C/c1c[nH]c2ccccc12	–	-9.3%
O=C(O)c1cc(S(=O)(=O)N(Cc2ccccc2)c2cccc(C(F)(F)F)c2)ccc1Cl	–	7.94% [at 102 µM]
COc1cc([N+](=O)[O-])ccc1NC(=O)CN1CCCC1	–	-15.7%
COC(=O)Cn1cc(/C=C/[N+](=O)[O-])c2ccccc21	39.8 µM (active)	–
COc1ccc(NC(=O)c2cnc(Nc3ccc(C)c(Cl)c3)c3ccccc23)cc1OC	–	3.97%
C=CCN1C(=O)C(Cc2cccc(Cl)c2)S/C1=N/N=C/c1ccco1 (configuration not stated)	10 µM (active)	–
CCn1c(CN2CCC(C)CC2)nc2cc(NC(=O)c3ccccc3[N+](=O)[O-])ccc21	–	-21.2%
CCN(CC(=O)Nc1ccc(NC(C)=O)cc1)C(=O)C1CC(=O)N(Cc2ccc(C)cc2)C1 (configuration not stated)	–	-0.244% [at 0.501 µM]
CCc1ccc(C2C(C(=O)Nc3ccccc3)=C(C)Nc3c(C(=O)Nc4ccc(C)cc4)cnn32)cc1 (configuration not stated)	–	-3.94%
O=C1CC(c2cccc(Cl)c2)CC(O)=C1C=Nc1ccccc1 (configuration not stated)	–	19.3%
COC(=O)c1nc(NC(=O)c2ccccc2)n[nH]1	–	-8.15% [at 12.7 µM]
O=C(CCNC(=O)c1ccc(Br)cc1)NCCCc1ccccc1	–	6.39% [at 102 µM]
CC(O)c1ccc(OCCN(C)c2ccccn2)cc1 (configuration not stated)	–	-1.26% [at 2.33 µM]
OCC[C@H]1C[C@@H](O)[C@H](O)[C@]2(OCCCc3ccccc32)O1	–	-3% [at 12.7 µM]
O=C1[C@H]2[C@@H](c3ccc(F)cc3)N3C(=O)N(c4ccc(C(F)(F)F)cc4)C(=O)[C@@]3(Cc3ccccc3)[C@H]2C(=O)N1C1CCCCC1	–	1.06% [at 12.7 µM]
CCN(CCCNC(=O)CSc1cc(=O)n(C)c2cc(Cl)ccc12)c1cccc(C)c1	17.8 µM (active)	–
C[C@]1(C(=O)NCCc2c[nH]c3ccccc23)C=C[C@@H](Cc2ccccc2)N1C(=O)c1ccccc1	50.1 µM (active)	–
